Experimental data as given in PubChem BioAssay AID574 (The Scripps Research Institute Molecular Screening Center, 2007).
The campaign covered roughly 65,000 compounds. About 450 (0.69%) were called active.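 The calls were made as follows: active = activation above a set limit, the screen-wide mean activation plus 3 SD (cut at about 8.5% in these data); inactive = the rest.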 This excerpt belongs to a sample that is enriched for actives. Where a SMILES comes first, the peptide text is derived from it. The star is where a group is joined. Bz = O=C(c1ccccc1)*

Target: 5-hydroxytryptamine receptor 1E (Homo sapiens) (UniProt P28566)
Experiment: 5-HT1E receptor agonists, primary screen, cell-based, HTS (AID 574);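 also: 100% = positive control agonist at 1 µM giving full maximal response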
Conditions: CHO 5-HT1E Ga15 NFAT-bla reporter, FRET; at 6 µM; stronger effect = higher value; 0% DMSO wells, 100% control agonist wells

5-hydroxytryptamine receptor 1E (Homo sapiens), sequence (P28566 whole entry, looked up): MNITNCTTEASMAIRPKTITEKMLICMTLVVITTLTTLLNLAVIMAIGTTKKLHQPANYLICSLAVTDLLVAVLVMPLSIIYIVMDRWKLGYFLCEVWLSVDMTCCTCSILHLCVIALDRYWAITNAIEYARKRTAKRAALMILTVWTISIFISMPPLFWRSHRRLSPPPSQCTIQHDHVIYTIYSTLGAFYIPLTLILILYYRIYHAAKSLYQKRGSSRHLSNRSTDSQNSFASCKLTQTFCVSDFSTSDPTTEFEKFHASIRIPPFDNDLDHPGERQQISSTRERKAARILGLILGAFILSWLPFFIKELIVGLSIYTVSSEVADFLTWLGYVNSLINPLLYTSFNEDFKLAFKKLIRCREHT

SMILES | activation
CCc1c(C)sc(NC(=O)OC)c1C(=O)N1CCOCC1 | 14.2% (active)
COc1ccccc1CNC(=O)Cn1cc2c(n1)CCCC2 | -0.6% (inactive)
COc1cccc(OCCOc2cccc(/C=N/n3cnnc3)c2)c1 | -0.3% (inactive)
Cc1ccc(-n2nc3c(c2NC(=O)c2ccc4c(c2)OCO4)CSC3)c(C)c1 | -0.1% (inactive)
CC(CCO)Nc1nc2c([nH]1)c(=O)n(C)c(=O)n2C (configuration not stated) | -1.6% (inactive)
O=C(NC(Cc1ccccc1)C(=O)N1CCCC1C(=O)O)c1ccccc1 (stereo not drawn) (Bz-Phe-Pro-OH; configuration not given here) | -0.4% (inactive)
COCCNC(=O)Cn1cc2c(n1)CCCCC2 | -0.1% (inactive)
CC(=O)OCc1cc(=O)n(C)c(=O)n1C | -1.2% (inactive)
CCN(CCCNC(=O)C1CCN(S(=O)(=O)c2cnc[nH]2)CC1)c1ccccc1 | -0.1% (inactive)
CCOC(=O)Cn1c2c(c(-c3ccccc3OC)cc1=O)CCCC2 | -0.4% (inactive)
O=C(NC1(C(F)(F)F)N=C2SCCN2C1=O)c1ccco1 (configuration not stated) | -0.1% (inactive)
O=C(OC1CCOC1=O)c1ccc(-c2nc3ccccc3s2)s1 (configuration not stated) | -0.6% (inactive)
O=C(NC1CCCC1)c1ccc(Br)s1 | -1.5% (inactive)
NC(=S)c1ccc(C(N)=S)o1 | 0% (inactive)
O=C(Nc1ccc(Oc2ccccc2)cc1)c1ccco1 | 0.3% (inactive)
Cc1cc(=O)n(C)c(=O)n1CCCNc1ccccc1 | -0.1% (inactive)
CCCOc1ccc(/C(O)=C2/C(=O)C(=O)N(CCN(C)C)C2c2ccc(OC)c(OC)c2)cc1 (configuration not stated) | -0.3% (inactive)
CCOC(=O)CSc1nnc(CNC(=O)Cc2ccccc2)n1-c1ccccc1OC | -0.7% (inactive)
COc1ccccc1-n1cnc2cc(C(=O)NCC3CCCO3)ccc21 (configuration not stated) | 0% (inactive)

SMILES | activation
COc1ccccc1C(=O)C(O)c1ccccc1OC (configuration not stated) | -0.2% (inactive)
Cc1ccc(CNC(=O)CCCNC(=O)c2ccc(Cl)cc2)n1C | -0.6% (inactive)
COCCCN1C(=O)c2ccc(C(=O)Nc3ccc(OC)cc3OC)cc2C1=O | -0.6% (inactive)
COC(=O)COc1ccc(S(=O)(=O)N2CCOCC2)cc1 | -0.6% (inactive)
CC1=C(C(=O)OC2CCCCC2)C(c2cccnc2)n2ncnc2N1 (configuration not stated) | -0.4% (inactive)
Cc1cc(C(=O)COC(=O)c2cccs2)c(C)n1-c1c(C)n(C)n(-c2ccccc2)c1=O | -0.2% (inactive)
Cc1c(CN2CCC(C)CC2)c(=O)n(-c2ccccc2)n1C | -0.1% (inactive)
CCn1c(CNc2ccc(OC)cc2)nnc1SCC(=O)c1ccc(OC)cc1 | 0.6% (inactive)
O=c1nc(N2CCOCC2)nc2n1CCO2 | 0.6% (inactive)
COc1ccc(N2C(=O)CCC(C(=O)Nc3ccccn3)C2c2ccc(OC)c(OC)c2)cc1 (configuration not stated) | 2.5% (inactive)
Cc1ccc(N(C(=O)CC2NC(=O)NC2=O)C2(C(=O)NC3CCCC3)CCCCC2)cc1 (configuration not stated) | -0.5% (inactive)
CCn1c(Cc2ccccc2)nnc1SCc1nc2ccccc2c(=O)[nH]1 | -0.1% (inactive)
O=c1nc2s/c(=C\c3ccco3)c(=O)n2nc1Cc1ccccc1 | 17.9% (active)
CCC(=O)Nc1nc(OC)cc(OC)n1 | -0.6% (inactive)
COc1ccc(C2OC(=O)CC2C(=O)NC(C)C)cc1 (configuration not stated) | 0.2% (inactive)
Cc1cc(C)nc(SCc2nnc(SCC(=O)Nc3ncc(C)s3)n2Cc2ccco2)n1 | 0.8% (inactive)
Cc1cccc(N2CCN(Cc3c(C)n(C)n(-c4ccccc4)c3=O)CC2)c1C | 41.4% (active)
COc1ccc(C(=O)n2nc(-c3ccc(C)cc3)nc2N)cc1OC | 0% (inactive)
Cc1ccc2nc(-c3ccc(SCC(=O)Nc4cc(C)on4)nc3)[nH]c2c1 | -0.4% (inactive)

SMILES | activation
Cc1nc2c(-c3ccccc3)c(C)[nH]n2c(=O)c1Cl | -0.7% (inactive)
CCC(=O)Nc1ccccc1N1CCN(S(C)(=O)=O)CC1 | -0.7% (inactive)
CCOc1ccccc1/C=c1\sc2nc(-c3ccco3)nn2c1=O | 0.9% (inactive)
CC(=O)c1c(N)n(C)c(=O)n(C)c1=O | 22.1% (active)
C[C@@H](Nc1nc(-c2ccccc2)nc2c1oc1ccccc12)C(=O)O | -0.7% (inactive)
O=C(CN1CCN(CC(=O)Nc2ccc3c(c2)OCO3)CC1)Nc1ccc(F)cc1 | -0.7% (inactive)
CC1CCCC(C)N1CCCNC(=O)c1cc2c(=O)n(C)c3ccccc3c2n1C (configuration not stated) | 0.8% (inactive)
Cn1c(NC(=O)c2ccco2)c(-c2ccccc2Cl)c(=O)c2ccccc21 | 0.2% (inactive)
Cc1cc(=O)cc(C)[nH]1 | 33.2% (active)
CCCCC(CCC(=O)Nc1ccc(C(=O)OCC)cc1)C(=O)O (configuration not stated) | -0.3% (inactive)
NS(=O)(=O)c1cc2c(cc1Cl)NC(C(Cl)Cl)NS2(=O)=O (configuration not stated) | -0.1% (inactive)
O=C(Nc1cccc2c1CCCC2)C1CCN(C(=O)NC2CCCCC2)CC1 | -1.2% (inactive)
O=C(CCn1c(=S)[nH]c2ccccc2c1=O)NCCCN1CCCC1=O | -0.3% (inactive)
Cc1nn(-c2cc(Cl)ccc2N)c(=O)c2ccccc12 | -0.1% (inactive)
CCN1C(=O)CS/C1=N\c1nccs1 | -0.1% (inactive)
Cc1cc(C(=O)OCC(=O)c2c(N)n(C)c(=O)n(C)c2=O)c(C)o1 | 0.7% (inactive)
CCN(Cc1ccccc1)C(=O)CSc1nc(C)cc2c1C(=O)OC2 | -0.3% (inactive)
O=C(/C(=N\O)n1cncn1)c1ccc(Br)cc1Br | 0.1% (inactive)
O=C(Nc1ccccc1C(F)(F)F)c1cc(-c2ccc(O)cc2)on1 | 0.1% (inactive)
